Inconclusive results are not listed. Entries that show only a call come without a potency. Activity calls are given as the source filed them. Calls come from the whole dose curve; as a rule, active = well fitted curve in the direction sought with a large enough effect; inconclusive = small, poorly fitted or top-dose-only effect, or another doubt; inactive = no such curve, though single readings can be large; an effect the other way counts as inactive or inconclusive.

The first test deals with Luciferin 4-monooxygenase (Photinus pyralis) (UniProt P08659). Kind of test: Primary firefly luciferase (FLuc) qHTS assay for identification of artifact compounds. (AID 1845220). Note: nearly all actives have a fitted effect of over 60% in size. The conditions noted are these: purified firefly luciferase, luminescence, 5 min; series mostly up to 54.1 µM. Summed up: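 In this counter-screen for luciferase artifacts, test compounds met substrate (10 uM each luciferin and ATP) before 10 nM enzyme started the reaction. Light output was measured 5 min later.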
In general terms: Quantitative high-throughput screening tests each substance at several concentrations.
Consider `NC(=O)N1CCC(CC(=O)N2CCC(C3c4ncc(Br)cc4CCc4cc(Cl)cc(Br)c43)CC2)CC1` (stereo unspecified), for which the Potency entry is “inactive”.

Turning to `C=C(C(=O)OC[C@H]1O[C@@H](OC(=O)/C=C/c2ccccc2)[C@H](O)[C@@H](O)[C@@H]1O)C(O)CO` (stereo partly specified), the Potency entry was “inactive”.

For `OC1C=C2C3CN(Cc4cc5c(cc43)OCO5)C2CC1O` (stereo unspecified), the Potency entry was “inactive”.

As to `CN(C)[C@@H]1CCc2[nH]c3ccc(NC(=O)c4ccc(F)cc4)cc3c2C1`, the Potency entry is “inactive”.

On to `COCc1c(Cl)ccc2c1CC[C@H]2c1ncc[nH]1`, for which the Potency result was “inactive”.

As to `CN1CCN(C2=Nc3ccccc3Nc3ccc(Cl)cc32)CC1`, the Potency entry was “inactive”.

For the compound `CC(C)C[C@@H](C(=O)N[C@@H](Cc1ccc(OCc2ccccc2)cc1)C(=O)NC(C)(C)C)N(C)Cc1ccc(C(C)(C)C)cc1`, the Potency entry was “inactive”.

For the compound `C=C1/C(=C/C=C2\CCC[C@]3(C)[C@@H]([C@H](C)/C=C/[C@@H](C)C(C)C)CC[C@@H]23)C[C@@H](O)C[C@@H]1O`, the Potency entry is “inactive”.

As to `C/C=C(/C)C(=O)O[C@H]1C=C(CO)C(=O)[C@H](OC(=O)/C(C)=C/CO)[C@H]1C(C)C`, the Potency entry was “inactive”.

Regarding `CC1(C(=O)Nc2ccc(F)nc2)CCCN1c1nc(Nc2cc(C3CC3)[nH]n2)c2cccn2n1` (stereo unspecified), the Potency result is “inactive”.

In the case of `COC(=O)C[C@H]1[C@]2(C)C3=C(C)[C@H](c4ccoc4)C[C@H]3O[C@@H]2[C@H](O)C2[C@](C)(C(=O)OC)C=CC(=O)[C@@]21C` (stereo partly specified), the Potency entry is “inactive”.

`Cc1[nH]c(/C=C2\C(=O)Nc3ccc(F)cc32)c(C)c1C(=O)NCCN1CCCC1`: the Potency entry was “inactive”.

As to `Cc1ccc(N2CCN(CCC3NC(=O)c4ccccc43)CC2)cc1C` (stereo unspecified), the Potency result is “inactive”.

Turning to `COc1ccc(N(C(=O)Nc2c(C)cccc2C)c2cc(Nc3ccc(N4CCN(C)CC4)cc3)ncn2)c(OC)c1`, the Potency entry was “inactive”.

For `O=C1Cc2c([nH]c3ccc(Br)cc23)-c2ncccc2N1`, the Potency result was “inactive”.

As to `COc1ccc([C@H](Cc2ccncc2)c2ccccc2)cc1OC1CCCC1`, the Potency entry was “inactive”.

Consider `Cc1cc(C)c(S(=O)(=O)n2cc(C)cc2C)c(C)c1`, for which the Potency result was “inactive”.

For `COC(=O)c1ccc2c(c1)nc(NC(=O)c1ccccc1)n2CCCc1ccccc1`, the Potency entry is “inactive”.

Regarding `C=C1CC[C@@H](O)[C@]2(C)CC[C@H]3C(=C)C(=O)O[C@@H]3[C@@H]12`, the Potency result is “inactive”.

For the compound `COc1cc(CCO)ccc1O[C@@H]1O[C@H](CO)[C@@H](O)[C@H](O)[C@H]1O`, the Potency result was “inactive”.

Take `Cc1[nH]c2ccc(F)cc2c1-c1nc2c3cccnc3c3ncccc3c2[nH]1`: the Potency entry was “inactive”.

Consider `O=C(NNc1nc2cc(F)ccc2n2cccc12)c1cnccn1`, for which the Potency result was “inactive”.

Turning to `CO[C@H]1C[C@@H]2CC[C@@H](C)[C@@](O)(O2)C(=O)C(=O)N2CCCC[C@H]2C(=O)O[C@H]([C@@H](C)C[C@@H]2CC[C@@H](O)[C@H](OC)C2)CC(=O)[C@H](C)/C=C(\C)[C@@H](O)[C@@H](OC)C(=O)[C@H](C)C[C@H](C)/C=C/C=C/C=C/1C`, the Potency result was “inactive”.

For the compound `C=C1C(=O)OC2/C=C(\C)CC/C=C(\C=O)C(OC)C(OC(=O)C(C)CC)C12` (stereo unspecified), the Potency entry was “inactive”.

Regarding `COc1cc2ncnc(Nc3ccc(F)c(Cl)c3)c2cc1O`, the Potency entry was “inactive”.

Regarding `COc1cccc(NCCC2(c3ccccc3)CC(C)(C)OC(C)(C)C2)c1`, the Potency result was “inactive”.

Take `O=S(=O)(Nc1ccccc1N1CCCCC1)c1ccc(Cl)s1`: the Potency entry is “inactive”.

As for `Cn1cc(C2=C(c3coc4ccccc34)C(=O)NC2=O)c2cc(Br)ccc21`, the Potency entry is “inactive”.

Take `C=C1C(=O)OC2C=C(C)CC/C=C(\CO)CC(O)C12` (stereo unspecified): the Potency result is “inactive”.

With `CC1(C)SCCN(S(=O)(=O)c2ccc(Oc3ccncc3)cc2)[C@H]1C(=O)NO`, the Potency result is “inactive”.

For the compound `CC(=O)O[C@]1(C(C)=O)CC[C@H]2[C@@H]3CCC4=CC(=O)CCC4=C3[C@@H](c3ccc(N(C)C)cc3)C[C@@]21C`, the Potency result is “inactive”.

Regarding `Cc1cc(-c2cc(OC(=O)c3ccccc3)ccc2Cl)cc2nnc(Nc3ccc(OCCN4CCCC4)cc3)nc12`, the Potency entry is “inactive”.

For the compound `C[C@H]1CO[C@@H]2Cn3cc(C(=O)NCc4ccc(F)cc4F)c(=O)c(O)c3C(=O)N12`, the Potency result was “inactive”.

Test system in another test: not listed separately
As to the kind of experiment: Primary fluorescence-based thiol-reactive (MSTI) qHTS assay for identification of artifact compounds. (AID 1845221). Note: nearly all actives have a fitted effect of over 65% in size. Note: potency is the fitted concentration of half-maximal effect. To be noted: MSTI thiol-reactivity probe, 1 h; series mostly up to 53.8 µM. In short, it runs like this:
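First, 4 uM MSTI in 2% DMSO/PBS pH 7.4 was dispensed; next, compounds were added; then plates sat 1 h at room temperature without light. Finally, emission at 598 nm was recorded.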
Take `CN(C)Cc1ccc(-c2cnn3c(-c4cccc(NC(=O)c5cccc(C(F)(F)F)c5)c4)ccnc23)cc1`: the Potency entry is “inactive”.

On to `O=C(Nc1ccc2[nH]nc(-c3ccncc3)c2c1)[C@@H]1CCN(CC(=O)N2CCN(c3ccc(-c4ncccn4)cc3)CC2)C1`, for which the Potency result was “inactive”.

As to `C/C(=N\N=C(N)N)c1cc(NC(=O)CCCCCCCCC(=O)Nc2cc(/C(C)=N/N=C(N)N)cc(/C(C)=N/N=C(N)N)c2)cc(/C(C)=N/N=C(N)N)c1`, the Potency entry is “inactive”.

Take `c1ccc(-c2cnn3cc(-c4ccc(OCCN5CCOCC5)cc4)cnc23)cc1`: the Potency result was “inactive”.

For `COc1cc2c(cc1O)C1(Cc3ccc4c(c3C1O)OCO4)[N+](C)([O-])CC2` (stereo unspecified), the Potency is 5.21 µM (active).

Consider `C=C1C(=O)OC[C@@H]1C/C=C(\C)CC1CC(C)C(=O)O1` (stereo partly specified), for which the Potency is 8.44 µM (active).

The next test relates to Nanoluciferase (engineered Oplophorus gracilirostris luciferase). Kind of test: Primary Nanoluciferase (NLuc) qHTS assay for identification of artifact compounds. (AID 1845222).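 Note: NLuc secreted into diluted conditioned medium of S16 cells.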 To be noted: NLuc-conditioned medium, Nano-Glo luminescence, 5 min; series mostly up to 54.1 µM. In short, it runs like this:
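Using secreted nanoluciferase in S16 culture medium (0.22 um filtered, 1:55 dilution), compounds were preincubated 15 min at RT. Signal was generated with Nano-Glo reagent (1:100) over 5 min.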
For the compound `NC(=O)N1CCC(CC(=O)N2CCC(C3c4ncc(Br)cc4CCc4cc(Cl)cc(Br)c43)CC2)CC1` (stereo unspecified), the Potency entry is “inactive”.

For `C=C(C(=O)OC[C@H]1O[C@@H](OC(=O)/C=C/c2ccccc2)[C@H](O)[C@@H](O)[C@@H]1O)C(O)CO` (stereo partly specified), the Potency result was “inactive”.

On to `CN(C)Cc1ccc(-c2cnn3c(-c4cccc(NC(=O)c5cccc(C(F)(F)F)c5)c4)ccnc23)cc1`, for which the Potency result is “inactive”.

On to `OC1C=C2C3CN(Cc4cc5c(cc43)OCO5)C2CC1O` (stereo unspecified), for which the Potency result was “inactive”.

As for `COCc1c(Cl)ccc2c1CC[C@H]2c1ncc[nH]1`, the Potency entry was “inactive”.

Regarding `CN1CCN(C2=Nc3ccccc3Nc3ccc(Cl)cc32)CC1`, the Potency entry was “inactive”.

Take `C=C1/C(=C/C=C2\CCC[C@]3(C)[C@@H]([C@H](C)/C=C/[C@@H](C)C(C)C)CC[C@@H]23)C[C@@H](O)C[C@@H]1O`: the Potency result is “inactive”.

Take `C/C=C(/C)C(=O)O[C@H]1C=C(CO)C(=O)[C@H](OC(=O)/C(C)=C/CO)[C@H]1C(C)C`: the Potency entry was “inactive”.

As to `O=C(Nc1ccc2[nH]nc(-c3ccncc3)c2c1)[C@@H]1CCN(CC(=O)N2CCN(c3ccc(-c4ncccn4)cc3)CC2)C1`, the Potency entry is “inactive”.

With `C/C(=N\N=C(N)N)c1cc(NC(=O)CCCCCCCCC(=O)Nc2cc(/C(C)=N/N=C(N)N)cc(/C(C)=N/N=C(N)N)c2)cc(/C(C)=N/N=C(N)N)c1`, the Potency entry was “inactive”.

As for `COC(=O)C[C@H]1[C@]2(C)C3=C(C)[C@H](c4ccoc4)C[C@H]3O[C@@H]2[C@H](O)C2[C@](C)(C(=O)OC)C=CC(=O)[C@@]21C` (stereo partly specified), the Potency result is “inactive”.

For `Cc1[nH]c(/C=C2\C(=O)Nc3ccc(F)cc32)c(C)c1C(=O)NCCN1CCCC1`, the Potency result was “inactive”.

As to `Cc1ccc(N2CCN(CCC3NC(=O)c4ccccc43)CC2)cc1C` (stereo unspecified), the Potency result is “inactive”.

Turning to `COc1ccc(N(C(=O)Nc2c(C)cccc2C)c2cc(Nc3ccc(N4CCN(C)CC4)cc3)ncn2)c(OC)c1`, the Potency result is “inactive”.

`COc1ccc([C@H](Cc2ccncc2)c2ccccc2)cc1OC1CCCC1`: the Potency entry was “inactive”.

On to `Cc1cc(C)c(S(=O)(=O)n2cc(C)cc2C)c(C)c1`, for which the Potency result is “inactive”.

In the case of `COC(=O)c1ccc2c(c1)nc(NC(=O)c1ccccc1)n2CCCc1ccccc1`, the Potency entry was “inactive”.

With `C=C1CC[C@@H](O)[C@]2(C)CC[C@H]3C(=C)C(=O)O[C@@H]3[C@@H]12`, the Potency result is “inactive”.

Take `COc1cc(CCO)ccc1O[C@@H]1O[C@H](CO)[C@@H](O)[C@H](O)[C@H]1O`: the Potency entry was “inactive”.

As to `O=C(NNc1nc2cc(F)ccc2n2cccc12)c1cnccn1`, the Potency entry is “inactive”.

Consider `CO[C@H]1C[C@@H]2CC[C@@H](C)[C@@](O)(O2)C(=O)C(=O)N2CCCC[C@H]2C(=O)O[C@H]([C@@H](C)C[C@@H]2CC[C@@H](O)[C@H](OC)C2)CC(=O)[C@H](C)/C=C(\C)[C@@H](O)[C@@H](OC)C(=O)[C@H](C)C[C@H](C)/C=C/C=C/C=C/1C`, for which the Potency result was “inactive”.

For the compound `C=C1C(=O)OC2/C=C(\C)CC/C=C(\C=O)C(OC)C(OC(=O)C(C)CC)C12` (stereo unspecified), the Potency entry was “inactive”.

`COc1cccc(NCCC2(c3ccccc3)CC(C)(C)OC(C)(C)C2)c1`: the Potency entry was “inactive”.

Take `O=S(=O)(Nc1ccccc1N1CCCCC1)c1ccc(Cl)s1`: the Potency entry was “inactive”.

As for `COc1cc2c(cc1O)C1(Cc3ccc4c(c3C1O)OCO4)[N+](C)([O-])CC2` (stereo unspecified), the Potency entry was “inactive”.

Consider `Cn1cc(C2=C(c3coc4ccccc34)C(=O)NC2=O)c2cc(Br)ccc21`, for which the Potency result was “inactive”.

On to `C=C1C(=O)OC2C=C(C)CC/C=C(\CO)CC(O)C12` (stereo unspecified), for which the Potency result is “inactive”.

With `CC1(C)SCCN(S(=O)(=O)c2ccc(Oc3ccncc3)cc2)[C@H]1C(=O)NO`, the Potency entry is “inactive”.

For the compound `C=C1C(=O)OC[C@@H]1C/C=C(\C)CC1CC(C)C(=O)O1` (stereo partly specified), the Potency entry was “inactive”.

`CC(=O)O[C@]1(C(C)=O)CC[C@H]2[C@@H]3CCC4=CC(=O)CCC4=C3[C@@H](c3ccc(N(C)C)cc3)C[C@@]21C`: the Potency result was “inactive”.

As for `Cc1cc(-c2cc(OC(=O)c3ccccc3)ccc2Cl)cc2nnc(Nc3ccc(OCCN4CCCC4)cc3)nc12`, the Potency result is “inactive”.

Take `C[C@H]1CO[C@@H]2Cn3cc(C(=O)NCc4ccc(F)cc4F)c(=O)c(O)c3C(=O)N12`: the Potency result is “inactive”.

Values taken from PubChem BioAssay (NCATS).
